# The source made the active and inactive calls.
# Legend:
# [1] = tested on: PRMT1 (protein arginine N-methyltransferase 1); assay: small molecules binding arginine methyltransferase PRMT1 – biochemical, small-molecule microarray, 635 nm fluorescence, primary screen (AID 1088); settings: higher = more signal;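 also: binding of Prmt1 protein to compounds spotted on small-molecule microarray slides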
# [2] = growth effects on S. cerevisiae YJM789 – YJM789 clinical isolate, OD600, 24 h, basal, primary screen (AID 1089); settings: higher = more signal, called active from +8 up or from −8 down;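 also: growth of clinical yeast isolate S. cerevisiae YJM 789 seeded 1000 cells per well; test concentration not given here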
# [3] = S. pombe growth modifiers, basal conditions – strain 972, OD600, 24 h, no modulator, primary screen (AID 1090);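 also: basal condition with compound alone and no growth modifier present; test concentration not given here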; settings: S. pombe 972 growth, higher = more signal, called active from +8 up or from −8 down
# [4] = budding yeast growth modifiers under rapamycin – strain BY4716, OD600, 96 h, primary screen (AID 1091); also: test concentration not given here; settings: S. cerevisiae BY4716 + rapamycin, higher = more signal, called active from +8 up or from −8 down
# [5] = molecular target: Torsin-1A-interacting protein 2 (Homo sapiens) (UniProt Q8NFQ8); assay: small molecules binding lysate-expressed LULL1 – cell lysate, human LULL1 lysate, 635/667 nm fluorescence, primary screen (AID 1092); settings: small-molecule microarray, hLULL1 lysate binding, 635 nm fluorescence; higher = more signal;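 also: probe is lysate of COS7 cells overexpressing human LULL1; score merges per-feature 667 nm fluorescence with signal-to-noise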
# Chain of Torsin-1A-interacting protein 2 (Homo sapiens) (Q8NFQ8 whole entry, looked up): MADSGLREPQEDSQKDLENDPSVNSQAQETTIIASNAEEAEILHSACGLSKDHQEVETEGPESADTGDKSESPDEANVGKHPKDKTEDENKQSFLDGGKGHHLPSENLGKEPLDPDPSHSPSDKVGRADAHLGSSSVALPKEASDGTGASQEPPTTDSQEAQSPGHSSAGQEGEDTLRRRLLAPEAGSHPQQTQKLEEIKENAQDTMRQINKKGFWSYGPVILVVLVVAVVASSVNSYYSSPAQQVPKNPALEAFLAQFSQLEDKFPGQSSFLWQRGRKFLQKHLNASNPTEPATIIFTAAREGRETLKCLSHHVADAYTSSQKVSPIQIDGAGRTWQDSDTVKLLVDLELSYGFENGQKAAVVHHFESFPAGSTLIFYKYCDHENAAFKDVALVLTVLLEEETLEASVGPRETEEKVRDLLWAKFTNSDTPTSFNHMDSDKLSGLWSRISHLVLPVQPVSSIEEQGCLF
# [6] = optical density change of DRC41 E. coli – strain DRC41, OD650, 24 h, E. coli filamentation project, primary screen (AID 1093);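 also: MC1000 strain lacking acrAB efflux and sulA so SOS filamentation is blocked; test concentration not given here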; settings: E. coli DRC41 growth, higher = more signal, called active from +8 up or from −8 down
# [7] = probe aLefty2 binding to arrayed compounds – biochemical, biotinylated probe, 635/667 nm fluorescence, primary screen (AID 1094); settings: small-molecule microarray, higher = more signal;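 also: score merges spot fluorescence near 667 nm with spot signal-to-noise ratio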
# [8] = tested on: Noggin (protein binding on small-molecule microarray); assay: small molecules binding Noggin protein – biochemical, 635/667 nm fluorescence, primary screen (AID 1095); settings: 635 nm fluorescence, higher = more signal;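 also: score merges 667 nm feature fluorescence with signal to noise over triplicate slides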
# [9] = molecular target: Neurogenic locus notch homolog protein 3 (Homo sapiens) (UniProt Q9UM47); assay: small molecules binding NOTCH3 protein – biochemical, 635/667 nm fluorescence, primary screen (AID 1096); settings: small-molecule microarray, 635 nm fluorescence, higher = more signal
# Chain of Neurogenic locus notch homolog protein 3 (Homo sapiens) (Q9UM47 whole entry, looked up): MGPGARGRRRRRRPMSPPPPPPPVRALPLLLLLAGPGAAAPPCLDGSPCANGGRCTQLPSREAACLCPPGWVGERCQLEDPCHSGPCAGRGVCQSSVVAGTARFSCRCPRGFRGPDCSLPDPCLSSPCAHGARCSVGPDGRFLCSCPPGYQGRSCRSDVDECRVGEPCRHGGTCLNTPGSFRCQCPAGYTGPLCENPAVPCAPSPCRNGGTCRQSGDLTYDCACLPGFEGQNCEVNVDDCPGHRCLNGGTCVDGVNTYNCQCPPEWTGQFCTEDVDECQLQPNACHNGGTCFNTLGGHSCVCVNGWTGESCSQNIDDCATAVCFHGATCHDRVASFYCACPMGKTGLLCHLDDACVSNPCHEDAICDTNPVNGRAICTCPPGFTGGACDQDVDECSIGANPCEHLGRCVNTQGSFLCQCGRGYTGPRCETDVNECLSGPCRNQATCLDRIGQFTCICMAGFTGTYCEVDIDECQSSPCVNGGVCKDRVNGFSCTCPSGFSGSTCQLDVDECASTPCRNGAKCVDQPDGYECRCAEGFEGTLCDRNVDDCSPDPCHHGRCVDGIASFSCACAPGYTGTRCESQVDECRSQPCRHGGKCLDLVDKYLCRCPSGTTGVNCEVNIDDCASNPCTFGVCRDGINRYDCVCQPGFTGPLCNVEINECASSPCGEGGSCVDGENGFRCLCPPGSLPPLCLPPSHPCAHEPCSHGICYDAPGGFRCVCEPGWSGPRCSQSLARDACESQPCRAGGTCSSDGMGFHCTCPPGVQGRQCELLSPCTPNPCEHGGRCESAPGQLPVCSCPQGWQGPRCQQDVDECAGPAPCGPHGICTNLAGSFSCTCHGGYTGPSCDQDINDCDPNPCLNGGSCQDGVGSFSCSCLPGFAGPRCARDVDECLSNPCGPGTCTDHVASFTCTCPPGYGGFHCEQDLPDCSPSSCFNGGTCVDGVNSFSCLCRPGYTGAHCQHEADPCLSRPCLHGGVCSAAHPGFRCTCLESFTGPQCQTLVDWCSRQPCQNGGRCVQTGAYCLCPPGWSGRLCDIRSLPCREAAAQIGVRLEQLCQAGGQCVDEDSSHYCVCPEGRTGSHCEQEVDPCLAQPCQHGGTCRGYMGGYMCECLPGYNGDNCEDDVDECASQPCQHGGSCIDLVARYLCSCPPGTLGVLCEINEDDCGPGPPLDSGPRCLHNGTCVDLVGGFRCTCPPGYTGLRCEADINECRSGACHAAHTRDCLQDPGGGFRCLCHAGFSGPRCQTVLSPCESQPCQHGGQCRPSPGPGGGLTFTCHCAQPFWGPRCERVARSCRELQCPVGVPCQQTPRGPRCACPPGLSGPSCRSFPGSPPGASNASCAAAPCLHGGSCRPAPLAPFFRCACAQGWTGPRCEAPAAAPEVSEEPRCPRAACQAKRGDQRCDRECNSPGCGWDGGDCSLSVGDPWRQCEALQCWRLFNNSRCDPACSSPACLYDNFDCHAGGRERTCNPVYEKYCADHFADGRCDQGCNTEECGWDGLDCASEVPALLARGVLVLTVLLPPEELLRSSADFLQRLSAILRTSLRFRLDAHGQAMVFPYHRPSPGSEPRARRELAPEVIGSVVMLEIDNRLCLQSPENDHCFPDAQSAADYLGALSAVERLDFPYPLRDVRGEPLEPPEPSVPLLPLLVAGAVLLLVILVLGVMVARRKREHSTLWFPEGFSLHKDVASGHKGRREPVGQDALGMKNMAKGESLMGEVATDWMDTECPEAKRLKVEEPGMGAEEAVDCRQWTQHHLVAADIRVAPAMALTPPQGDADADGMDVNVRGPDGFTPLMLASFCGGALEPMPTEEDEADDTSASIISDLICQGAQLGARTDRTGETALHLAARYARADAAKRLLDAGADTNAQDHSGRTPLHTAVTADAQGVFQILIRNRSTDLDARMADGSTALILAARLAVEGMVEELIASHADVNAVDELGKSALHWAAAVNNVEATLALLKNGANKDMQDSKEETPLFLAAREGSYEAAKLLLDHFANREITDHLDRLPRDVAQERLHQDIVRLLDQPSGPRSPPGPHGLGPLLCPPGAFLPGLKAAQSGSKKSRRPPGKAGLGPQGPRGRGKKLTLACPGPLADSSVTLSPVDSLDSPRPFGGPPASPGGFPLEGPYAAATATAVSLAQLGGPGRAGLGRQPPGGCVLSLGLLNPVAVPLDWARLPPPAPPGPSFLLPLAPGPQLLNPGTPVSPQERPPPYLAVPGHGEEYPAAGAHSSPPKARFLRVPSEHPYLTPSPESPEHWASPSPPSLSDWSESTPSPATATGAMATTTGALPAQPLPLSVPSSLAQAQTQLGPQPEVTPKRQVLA
# [10] = probe aEGFR binding to arrayed compounds – biochemical, biotinylated probe, 635/667 nm fluorescence, primary screen (AID 1097); settings: small-molecule microarray, higher = more signal;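 also: probe is a biotinylated anti-EGFR antibody binding compounds printed on slides; score combines fluorescence near 667 nm and signal to noise of each spot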
Structure (SMILES),composite z-score [1],z-score [2],z-score [3],z-score [4],composite z-score [5],z-score [6],composite z-score [7],composite z-score [8],composite z-score [9],composite z-score [10]
CCCC[C@H]1OB(O)C[C@H]2C1=C(COc1ccccc1)C[C@H]1C(=O)N(Cc3ccccc3)C(=O)[C@H]12,0.385,-1.87 (inactive),-1.54 (inactive),-1.6 (inactive),1.33,0.194 (inactive),-0.121,1.51,0.862,-0.0828
C[N+](C)(C)CCCCNC(=O)[C@H]1C[C@H]2C(=O)N3CCC[C@H]3C(=O)N2[C@H]1c1ccc(O)cc1,1.54,0.0531 (inactive),0.0211 (inactive),-1.41 (inactive),2.14,-0.0773 (inactive),-0.101,1.85,1.04,0.124
C=CC[C@@]1(C(=O)OC)N=C(c2ccc(OCCCO)cc2)O[C@@H]1c1ccccc1CN=[N+]=[N-],1.3,-3.29 (inactive),-4.42 (inactive),6.32 (inactive),1.41,1.21 (inactive),0.0427,0.744,-0.159,-0.0531
Cc1ccccc1/C=C/C=O,-1.47,-1.01 (inactive),-3.42 (inactive),-0.402 (inactive),-0.672,0.35 (inactive),-0.13,-0.13,-1.63,-0.307
O=C1OCC=C[C@H]2OC34C=CCN(CCN5CCOCC5)C(=O)[C@H]3N(CCCCCCO)C(=O)[C@@H]4[C@@H]12 (stereo not given in full),0.171,-1.4 (inactive),-1.1 (inactive),-0.918 (inactive),2.87,-0.608 (inactive),-0.0009,0.0056,-0.0123,0.0792
COC(=O)[C@@]1(Cc2ccc(OC)cc2)[C@H]2c3cc(C(=O)N4CCCC4)n(CCc4ccccn4)c3C[C@H]2CN1C(=O)c1ccccc1,-1.52,0.328 (inactive),0.479 (inactive),0.556 (inactive),3.62,-1.41 (inactive),0.0363,-0.857,-0.14,-0.0122
CCCCN1CC=CC23O[C@@H]4/C=C\CCCOC(=O)C4[C@H]2C(=O)N(C(C)CO)[C@@H]3C1=O (stereo not given in full),-0.376,-0.0849 (inactive),-0.958 (inactive),-0.417 (inactive),-0.0431,0.315 (inactive),-0.282,0.16,-0.0087,-0.233
[N-]=[N+]=Nc1ccccc1[C@@H]1OC(c2ccc(OCCCO)cc2)=N[C@]1(CCS(=O)(=O)c1ccccc1)C(=O)N1CCCCC1,1.56,0.436 (inactive),1.15 (inactive),2.83 (inactive),2.83,0.106 (inactive),0.799,0.237,1.05,0.292
C=C(COC)C(=O)CC[C@H](OC(=O)c1cccnc1)c1ccccc1OCCO,1.56,-2.31 (inactive),-1.57 (inactive),-0.278 (inactive),1.47,0.473 (inactive),0.157,1.15,1.15,-0.0406
C=CCC(OC(C)=O)[C@@H]1[C@@H](N(Cc2ccc(-c3ccccc3)cc2)C(=O)c2ccc(C)cc2)c2cc(OCCCO)ccc2N1C(=O)Cc1ccc(OC)cc1 (stereo not given in full),1.1,-2.3 (inactive),-1.13 (inactive),-0.713 (inactive),0.178,1.26 (inactive),-0.166,0.0438,0.338,-0.109
C=C[C@H](C)[C@H](O)c1ccc(OCCO)cc1,-0.647,0.132 (inactive),-0.404 (inactive),-0.539 (inactive),-1.2,0.943 (inactive),0.19,-1.19,-1.11,-0.397
O=C1C[C@@](C(=O)O)(c2ccc([N+](=O)[O-])cc2)[C@@H](c2ccc(CO)cc2I)N1CC12CC3CC(CC(C3)C1)C2,1.47,-0.12 (inactive),-3.03 (inactive),5.6 (inactive),2.79,0.177 (inactive),-0.0096,0.0251,1.06,-0.0056
O=C1O[C@H](c2ccccc2)[C@H](c2ccccc2)N2[C@H]1[C@@H](C(=O)NC[C@H](O)c1ccccc1)[C@]1(C(=O)Nc3ccc(C#CC4=CCCCC4)cc31)[C@H]2c1ccc(O)cc1,1.55,0.896 (inactive),0.543 (inactive),1.62 (inactive),2.59,2 (inactive),-0.0766,1.61,1.08,0.272
COc1cc2c(cc1O)C(c1ccc(CN3CCCC3)cc1)N(Cc1sc3ccccc3c1Cl)CC2 (stereo not given),1.13,-1.43 (inactive),-17.7 (active),-1.1 (inactive),1.93,0.504 (inactive),0.157,0.369,0.202,0.0475
O=C1OCCC=C[C@H]2OC34C=CCN(CCN5CCOCC5)C(=O)[C@H]3N(CCO)C(=O)[C@@H]4C12 (stereo not given in full),0.134,-0.698 (inactive),-0.518 (inactive),-0.482 (inactive),-0.114,0.0484 (inactive),-0.145,0.922,0.439,-0.23
CCOC1=C2C(c3ccc(C)cc3)N(S(=O)(=O)c3ccc(C)cc3)CC2n2c(=O)n(-c3ccccc3)c(=O)n2C1 (stereo not given),1.41,-0.281 (inactive),0.401 (inactive),1.73 (inactive),2.89,-0.278 (inactive),0.152,0.351,1.08,0.0201
C=C(/C(=C/C[C@@H](OC(=O)c1ccncc1)c1ccc(CO)o1)c1cc(C(=O)OC)ccc1OC)C(C)C,1.53,0.523 (inactive),-1.28 (inactive),-0.414 (inactive),2.47,0.481 (inactive),-0.129,0.855,1.03,0.0073
O=S(=O)(NCCCO)c1ccc(Br)cc1,0.607,-1.72 (inactive),-1.57 (inactive),-0.531 (inactive),1.18,0.707 (inactive),-0.18,0.355,-0.271,-0.0363
COCCOC(=O)N1C(=O)[C@@]2(c3cc(C#CCC(C(=O)OC)C(=O)OC)ccc31)[C@H](c1ccccc1OCCO)N1[C@H](c3ccccc3)[C@H](c3ccccc3)OC(=O)[C@H]1[C@@H]2C(=O)Nc1nc2ccccc2s1,1.5,-1.03 (inactive),-0.573 (inactive),1.95 (inactive),2.22,4.28 (inactive),0.0416,1.05,1.05,0.0632
Cc1ccc(F)cc1S(=O)(=O)N[C@@H]1CCN(Cc2ccc(C(F)(F)F)cc2)C1,1.14,-1.27 (inactive),-20.3 (active),-1.1 (inactive),1.08,-4.8 (inactive),-0.227,0.412,-0.145,-0.218
C=CCN1Cc2ccccc2C[C@@]2(COC(c3ccc(OCCCO)cc3)=N2)C1=O,1.5,-0.915 (inactive),-4.77 (inactive),0.817 (inactive),2.3,1.42 (inactive),0.247,0.34,0.454,0.052
COc1ccc(C(=O)Nc2cccc(CN3C(=O)[C@@]4(O[C@@H](CCn5cc([C@H](O)c6ccccc6)nn5)[C@H]([Si](C)(C)c5ccc(OC)cc5)[C@H]4C)c4ccccc43)c2)cc1,0.677,-0.384 (inactive),-1.17 (inactive),0.0585 (inactive),1.11,-0.594 (inactive),0.0123,1.58,0.806,-0.0947
COC(=O)[C@@]1(Cc2ccc(OC)cc2)[C@H]2c3cc(C(=O)N(C)C)n(Cc4ccc(OC)c(OC)c4)c3C[C@H]2CN1C(=O)c1ccccc1,1.58,1.04 (inactive),2.35 (inactive),4.24 (inactive),3.65,-0.841 (inactive),0.401,-0.356,1.03,0.288
COc1ccc(C#Cc2ccc3c(c2)[C@]2(C(=O)N3)[C@H](C(=O)N3CCN(c4ncccn4)CC3)[C@H]3C(=O)O[C@H](c4ccccc4)[C@H](c4ccccc4)N3[C@@H]2c2ccc(O)cc2)cc1,1.56,0.77 (inactive),0.86 (inactive),1.17 (inactive),2.33,-0.459 (inactive),0.0897,0.496,0.853,-0.0573
CC(c1ccccc1)C(O)C1C=CC2C(=O)N(Cc3ccccc3)C(=O)C2N1n1cnnc1 (stereo not given),0.418,-1.04 (inactive),-0.0262 (inactive),0.496 (inactive),1.6,-1.27 (inactive),0.0524,0.483,0.728,0.08
[N-]=[N+]=NCc1ccccc1C[C@@]1(C(=O)NCc2ccccc2)N=C(c2ccc(OCCCO)cc2)O[C@@H]1c1ccccc1CN=[N+]=[N-],1.57,-1.34 (inactive),0.0392 (inactive),36 (active),3.25,1.16 (inactive),0.395,0.234,0.756,0.0157
COc1cc(CO)cc(I)c1O[C@H]1C=C(C(=O)NCCO)C[C@@H](N(CCc2cccc(F)c2)C(=O)CCC2CCCC2)[C@@H]1O,1.55,0.645 (inactive),-6.99 (inactive),-1.02 (inactive),1.7,0.0555 (inactive),-0.0632,1.91,0.922,-0.0302
O=C(N1CCCCC1)[C@]1(CCS(=O)(=O)c2ccccc2)N=C(c2ccc(OCCCO)cc2)O[C@@H]1c1ccccc1,1.56,-0.503 (inactive),-0.282 (inactive),5.25 (inactive),2.4,-0.643 (inactive),0.568,0.115,1.11,0.244
C=CC[C@@]1(C(=O)NCc2ccccc2)N=C(c2ccc(OCCCO)cc2)O[C@@H]1c1ccccc1CN=[N+]=[N-],0.985,0.371 (inactive),1.68 (inactive),4.84 (inactive),3.17,-0.759 (inactive),0.418,0.0824,0.901,0.0149

# Reference: PubChem BioAssay
